This is an account of results in PubChem BioAssay (EPA / NIEHS).

Where “and” joins values, the source holds several entries; their conditions need not be identical. Identical values can stand only once. Records with an inconclusive call do not appear. The source holds several records for some structures; these can differ, active in one and inactive in another. Calls of active or inactive are those of the source. Rule for the calls: active = hit-call score of the fitted dose curve at least 0.9, where 1 is the maximum; inconclusive = response in the unintended direction; inactive = score below 0.9.

A short description of test [1]: ATG_XTT_Cytotoxicity: Cytotoxicity Assessment in the Attagene TRANS-FACTORIAL HepG2 Assay (AID 2283584). The method, boiled down:
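XTT readout of cell number in transfected HepG2 cells, 24 h post-dosing; DMSO serves as negative control and baseline, with activity taken as loss of viability signal.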

The nature of test [2]: TOX21_p53_BLA_p2_viability: Viability Assessment in the Tox21 HCT-116 p53 Agonism Beta-lactamase Assay, Phase 2 (AID 2283591).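 Note: compound exposure lasted 16 h at 37 °C; actives lower the ATP signal meaning cytotoxicity.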 The procedure, abridged: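 Cytotoxicity readout: CellTiter-Glo ATP luminescence, 30 min at room temperature, after the beta-lactamase read. Cells were HCT116 exposed 16 h at 37C to compounds pin-transferred at 217-fold dilution from DMSO stocks.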

Test [3] concerns the target Cellular tumor antigen p53 (Homo sapiens) (UniProt P04637). Nature of the test: TOX21_p53_BLA_p2_ratio: Tox21 HCT-116 p53 Agonism Beta-lactamase Assay, Ratio, Phase 2 (AID 2283592). The procedure, abridged: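 In this cell-based reporter format, HCT116 cells were dosed with chemicals delivered from DMSO by 217-fold dilution and incubated 16 h at 37C. Emission at 460 and 530 nm after 2 h CCF4-AM loading provided the ratio, fitted upward versus DMSO.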

A short description of test [4]: TOX21_p53_BLA_p3_viability: Viability Assessment in the Tox21 HCT-116 p53 Agonism Beta-lactamase Assay, Phase 3 (AID 2283593).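 Note: cells exposed to compound for 16 h before reading.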 The procedure, abridged: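 Cellular ATP was quantified by CellTiter-Glo luminescence, read after 30 min at room temperature. Beforehand, HCT116 cells (4000/well) received compound 5 h post-seeding, 217-fold diluted from DMSO, then incubated 16 h at 37C.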

For test [5], the target named is Cellular tumor antigen p53 (Homo sapiens) (UniProt P04637). Kind of test: TOX21_p53_BLA_p3_ratio: Tox21 HCT-116 p53 Agonism Beta-lactamase Assay, Ratio, Phase 3 (AID 2283596). The procedure, abridged:
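HCT116 p53-bla cells (4000/well) given compound in DMSO (217-fold dilution) after 5 h, incubated 16 h at 37C. CCF4-AM substrate 2 h at room temperature; 460/530 nm emission ratio, gain fitted against DMSO.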

Test [6] in a line: TOX21_p53_BLA_p4_viability: Viability Assessment in the Tox21 HCT-116 p53 Agonism Beta-lactamase Assay, Phase 4 (AID 2283597).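 Note: hits lower the luminescence signal meaning cytotoxicity.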 The method, boiled down: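 We seeded HCT116 p53 reporter cells at 4000/well and waited 5 h. We then added compounds in DMSO at a 217-fold dilution and incubated for 16 h. Viability was read as CellTiter-Glo luminescence after 30 min at RT.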
Test [7] deals with Cellular tumor antigen p53 (Homo sapiens) (UniProt P04637). Kind of test: TOX21_p53_BLA_p5_ratio: Tox21 HCT-116 p53 Agonism Beta-lactamase Assay, Ratio, Phase 5 (AID 2283599). The procedure, abridged:
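Beta-lactamase reporter ratio (blue 460 nm over green 530 nm, 405 nm excitation) after 2 h CCF4-AM loading, in HCT-116 cells exposed 16 h at 37 C to compounds pinned at 217-fold dilution. Increases relative to DMSO baseline scored.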

Test [8] in a line: TOX21_p53_BLA_p5_viability: Viability Assessment in the Tox21 HCT-116 p53 Agonism Beta-lactamase Assay, Phase 5 (AID 2283600). The procedure, abridged:
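Compounds, pinned from DMSO at 217-fold dilution, were left on the cells for 16 h. The viability endpoint was ATP content measured by CellTiter-Glo luminescence, where falling signal reflects cytotoxicity.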

Test [9] deals with Cellular tumor antigen p53 (Homo sapiens) (UniProt P04637). Nature of the test: TOX21_p53_BLA_p4_ratio: Tox21 HCT-116 p53 Agonism Beta-lactamase Assay, Ratio, Phase 4 (AID 2283601). The procedure, abridged:
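Signal is the blue/green (460nm/530nm) ratio of cleaved versus uncleaved CCF4-AM substrate, read after 2 h substrate loading. Cells were HCT116 carrying the p53-responsive beta-lactamase reporter, dosed 16 h at 37C, 5% CO2; CellTiter-Glo measured in parallel.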

Test [10] in a line: Tanguay_ZF_120hpf_MORT_legacy: (Legacy) Oregon State University Tanguay Lab 120 Hour Post-fertilization zebrafish Assay for Mortality (AID 2283633).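 For AC50: fitted as increase in binary mortality versus DMSO negative control.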 The method, boiled down: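 Brightfield scoring of embryo death (binary) at 24 and 120 hpf; static exposure 6–120 hpf, 28C, sealed and foil-covered. Pronase-dechorionated 5D wild-type larvae, single embryo per well. DMSO 0.64% v/v; trimethyltin chloride 5uM positive control.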

The nature of test [11]: Tanguay_ZF_120hpf_YSE_legacy: (Legacy) Oregon State University Tanguay Lab 120 Hour Post-fertilization zebrafish Assay for Yolk Sac Edema (AID 2283634).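 For AC50: actives raise the incidence of yolk sac edema above the DMSO baseline.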 The method, boiled down:
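Binary brightfield scoring of yolk sac edema at 120 hpf; DMSO baseline, gain-of-signal fitting. Dechorionated 5D larvae, one per well, static exposure 6–120 hpf, 28C, 0.64% DMSO. Dead embryos not scored.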

A short description of test [12]: Tanguay_ZF_120hpf_AXIS_legacy: (Legacy) Oregon State University Tanguay Lab 120 Hour Post-fertilization zebrafish Assay for Body Axis Malformation (AID 2283635).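 For AC50: potency for an increased fraction of larvae scored with body axis malformation.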 The procedure, abridged: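 Embryos: 5D wild-type, pronase-dechorionated 4 hpf; static exposure 6–120 hpf, 28C, sealed, dark, 1 embryo/well, 0.64% DMSO. 120 hpf axis malformation scored present/absent; dead embryos excluded. Analysed as gain of signal vs DMSO.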

The nature of test [13]: Tanguay_ZF_120hpf_EYE_legacy: (Legacy) Oregon State University Tanguay Lab 120 Hour Post-fertilization zebrafish Assay for Eye Malformation (AID 2283636). The method, boiled down:
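Read-out is binary presence or absence of eye malformation, scored by brightfield microscopy at 120 hpf. Single larvae were exposed from 6 hpf in embryo medium containing 0.64% DMSO, with DMSO as baseline.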

Test [14] is described as follows: Tanguay_ZF_120hpf_SNOU_legacy: (Legacy) Oregon State University Tanguay Lab 120 Hour Post-fertilization zebrafish Assay for Snout Malformation (AID 2283637). The method, boiled down: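 Snout malformation read as a yes/no call on brightfield images of 120 hpf larvae (Tropical 5D strain). Static exposure began at 6 hpf on dechorionated embryos in 0.64% DMSO, with gain of signal analysed versus DMSO controls.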

Test [15] in a line: Tanguay_ZF_120hpf_JAW_legacy: (Legacy) Oregon State University Tanguay Lab 120 Hour Post-fertilization zebrafish Assay for Jaw Malformation (AID 2283638).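 For AC50: active means more embryos with jaw malformation than DMSO controls.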 The procedure, abridged: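 Binary jaw-malformation calls at 120 hpf by brightfield imaging; DMSO (0.64% v/v) = baseline. Embryos: 5D wild-type, pronase-dechorionated, one per well from 6 hpf, static exposure, 28C, sealed, dark.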

Test [16] in a line: Tanguay_ZF_120hpf_OTIC_legacy: (Legacy) Oregon State University Tanguay Lab 120 Hour Post-fertilization zebrafish Assay for Otic Vesicle Malformation (AID 2283639). The procedure, abridged: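 Tropical 5D wild-type zebrafish embryos were exposed statically in sealed, foil-covered plates at 28C until 120 hpf, with 0.64% (vol/vol) DMSO final. Otic vesicle malformation was scored present/absent by brightfield microscopy, with DMSO as baseline.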

Test [17] can be described thus: Tanguay_ZF_120hpf_SOMI_legacy: (Legacy) Oregon State University Tanguay Lab 120 Hour Post-fertilization zebrafish Assay for Somite Malformation (AID 2283647). The procedure, abridged: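 Binary brightfield scoring of somite defects at 120 hpf in 5D wild-type larvae; one dechorionated embryo per well, static exposure from 6 hpf, 28C, sealed and dark. Final DMSO 0.64%; trimethyltin chloride 5uM positive control.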

The nature of test [18]: Tanguay_ZF_120hpf_CFIN_legacy: (Legacy) Oregon State University Tanguay Lab 120 Hour Post-fertilization zebrafish Assay for Caudal Fin Malformation (AID 2283649). The method, boiled down:
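Dechorionated 5D wild-type zebrafish, static exposure 6–120 hpf, 28C, sealed and dark, 0.64% v/v DMSO final. Binary fin-malformation call at 120 hpf, brightfield; gain of signal vs DMSO baseline.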

Test [19] in a line: Tanguay_ZF_120hpf_PFIN_legacy: (Legacy) Oregon State University Tanguay Lab 120 Hour Post-fertilization zebrafish Assay for Pectoral Fin Malformation (AID 2283648).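 Note: each larva judged yes or no for fin defect by brightfield with dead larvae skipped.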 The method, boiled down: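 5D WT zebrafish; pronase dechorionation 4 hpf; 1 embryo/well at 6 hpf; static exposure to 120 hpf, 28C, sealed, foil-covered; final DMSO 0.64% v/v; 5 uM trimethyltin chloride positive control; fin defect scored yes/no.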

Sequence of Cellular tumor antigen p53 (Homo sapiens) (P04637 whole entry, looked up): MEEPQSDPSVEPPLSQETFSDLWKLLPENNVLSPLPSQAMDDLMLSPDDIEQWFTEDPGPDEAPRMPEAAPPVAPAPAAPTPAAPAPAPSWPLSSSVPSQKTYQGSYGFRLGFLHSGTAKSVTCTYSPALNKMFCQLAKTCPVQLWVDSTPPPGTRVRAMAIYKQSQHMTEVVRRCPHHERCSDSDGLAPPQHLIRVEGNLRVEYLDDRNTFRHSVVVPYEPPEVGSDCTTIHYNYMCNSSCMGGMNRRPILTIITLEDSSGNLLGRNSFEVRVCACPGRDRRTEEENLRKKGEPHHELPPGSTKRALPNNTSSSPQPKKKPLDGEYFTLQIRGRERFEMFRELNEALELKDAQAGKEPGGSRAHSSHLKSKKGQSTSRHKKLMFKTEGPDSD

In the case of `CCCN(CCOc1c(Cl)cc(Cl)cc1Cl)C(=O)n1ccnc1`, the outcome in [1], in [2], in [4], in test [5], in test [6] and in [7] was inactive. The molecule was called inactive in [8], in [9], in test [10], in test [11], in test [12] and in test [13]. The molecule was classed as inactive in test [14], in test [15], in test [16], in test [17] and in test [18]. Moreover, the AC50 is 86.1 µM (active) in test [3], 75 µM (active) in test [5], 75.3 µM (active) in [7] and 74.6 µM (active) in [9].
Consider `CC[C@H](C)[C@H]1O[C@]2(C=C[C@@H]1C)C[C@@H]1C[C@@H](C/C=C(\C)[C@@H](O[C@H]3C[C@H](OC)[C@@H](O[C@H]4C[C@H](OC)[C@@H](O)[C@H](C)O4)[C@H](C)O3)[C@@H](C)/C=C/C=C3\CO[C@@H]4[C@H](O)C(C)=C[C@@H](C(=O)O1)[C@]34O)O2` (tested in a mixture with another compound), for which the AC50 in [2] was 9.13 µM (active) and 43.5 µM (active); in test [3], 17.6 µM (active); in [4], 15.9 µM (active); in test [5], 28.7 µM (active); in test [6], 6.67 µM (active) and 35.5 µM (active); in [7], 31.4 µM (active). For the same molecule, the AC50 in [8] was 7.91 µM (active) and 42.1 µM (active); in [10], 13.9 µM (active); in [12] it was 8.9 µM (active); in test [14], 934 nM (active). Also, the result in test [3], in test [4], in [7], in [9], in test [11] and in test [13] was inactive. In addition, the outcome in test [15], in test [16], in test [17] and in [18] was inactive.
In the case of `CCC(C)(NC(=O)c1cc(Cl)c(C)c(Cl)c1)C(=O)CCl` (stereo not given), the AC50 is 71.9 µM (active) in test [2]; 30.2 µM (active) in test [3]; 76.4 µM (active) in [4]; 29.6 µM (active) in [5]; 60.3 µM (active) in test [6]; 72.2 µM (active) in test [7]. For the same molecule, the AC50 in [8] was 74.7 µM (active); in test [9], 66.8 µM (active); in test [11], 26.1 µM (active); in [13], 28.2 µM (active); in test [14] it was 25400 nM (active). Moreover, the molecule was called inactive in test [10], in test [12], in test [15], in test [16] and in test [18].
With `CC(C)(C)C(O)C(Oc1ccc(Cl)cc1)n1cncn1` (stereo not given), the molecule was called inactive in test [1], in [2], in test [3], in [4], in [5] and in test [6]. The result in [7], in [8], in test [9], in test [10], in test [14] and in [15] was inactive. For the same molecule, the molecule was called inactive in test [17] and in test [18]. The AC50 was 40.2 µM (active) and 31 µM (active) and 43.9 µM (active) in test [11]; 40.7 µM (active) and 31.9 µM (active) and 48.1 µM (active) in test [12]; 43.8 µM (active) and 32.4 µM (active) and 39.9 µM (active) in test [13]; 33.7 µM (active) and 47.3 µM (active) in test [14]; 32 µM (active) and 51.8 µM (active) in [15]; 46.2 µM (active) and 33 µM (active) and 45.3 µM (active) in test [16]. For the same molecule, the half-maximal activity concentration (AC50) in test [17] is 46 µM (active); in test [19] it was 47.2 µM (active) and 33.2 µM (active) and 39.7 µM (active); in [18], 40.7 µM (active).

In general, AC50 refers to the concentration giving half of the maximal activity seen.
